Key:
[1] = molecular target: POU1 (OCT1 POU domain) (human, UniProt P14859 260-458); assay: EMSA-SELEX-seq; no BOB1; 20 mM Tris-HCl pH 7.6, 140 mM NaCl, 10% glycerol, 0.5 mM EDTA, 0.05% Triton X-100, 0.1 mg/mL BSA, 0.1 mg/mL poly(dI-dC), 5 mM DTT, room temperature, 20 min; high values mean tight binding; conditions: protein: recombinant; dsDNA, one strand shown
How it was run: (§1)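 Binding preference is reported as the percentage of sequenced 8-mers that match a motif pattern. Tagged POU-domain proteins were made in E. coli BL21, purified under denaturing conditions and renatured. A 30 ng portion was combined with 300 ng of a PCR-amplified double-stranded random 35-nt library, with or without 28 ng coactivator protein, in 20 μL Tris–HCl pH 7.6 binding buffer for 20 min at RT. Complex bands were excised from native 6% PAGE, eluted and PCR-amplified over four rounds before Illumina sequencing.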

[2] = molecular target: T1, POU2 (OCT2 POU domain) (human, UniProt P09086 175-386); assay: as above; conditions: protein: recombinant; dsDNA, one strand shown
T1 sequence: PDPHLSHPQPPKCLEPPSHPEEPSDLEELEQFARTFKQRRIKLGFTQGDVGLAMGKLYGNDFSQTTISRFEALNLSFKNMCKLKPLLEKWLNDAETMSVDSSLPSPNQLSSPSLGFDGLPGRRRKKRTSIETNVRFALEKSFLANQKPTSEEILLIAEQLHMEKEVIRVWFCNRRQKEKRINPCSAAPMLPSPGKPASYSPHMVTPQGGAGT
How it was run: as §1

[3] = molecular target: POU1 (OCT1 POU domain);BOB1 (OBF1, OCA-B) (human;human, UniProt P14859;Q16633 260-458;1-256, |); assay: EMSA-SELEX-seq; with BOB1 (ternary complex band); 20 mM Tris-HCl pH 7.6, 140 mM NaCl, 10% glycerol, 0.5 mM EDTA, 0.05% Triton X-100, 0.1 mg/mL BSA, 0.1 mg/mL poly(dI-dC), 5 mM DTT, room temperature, 20 min; high values mean tight binding; conditions: protein: recombinant;recombinant; copies: 1;1; dsDNA, one strand shown
How it was run: as §1

[4] = molecular target: T2, POU2 (OCT2 POU domain);BOB1 (OBF1, OCA-B) (human;human, UniProt P09086;Q16633 175-386;1-256, |); assay: as above; conditions: protein: recombinant;recombinant; copies: 1;1; dsDNA, one strand shown
T2 sequence 1: T1 sequence
T2 sequence 2: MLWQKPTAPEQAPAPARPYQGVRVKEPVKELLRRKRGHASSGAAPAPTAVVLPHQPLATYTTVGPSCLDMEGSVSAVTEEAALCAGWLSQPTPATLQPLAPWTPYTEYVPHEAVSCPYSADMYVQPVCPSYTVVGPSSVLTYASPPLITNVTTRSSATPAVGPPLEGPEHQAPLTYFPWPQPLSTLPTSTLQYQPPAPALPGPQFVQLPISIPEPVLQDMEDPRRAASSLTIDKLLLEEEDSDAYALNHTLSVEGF
How it was run: as §1

POU1 (OCT1 POU domain), sequence (P14859 260-458): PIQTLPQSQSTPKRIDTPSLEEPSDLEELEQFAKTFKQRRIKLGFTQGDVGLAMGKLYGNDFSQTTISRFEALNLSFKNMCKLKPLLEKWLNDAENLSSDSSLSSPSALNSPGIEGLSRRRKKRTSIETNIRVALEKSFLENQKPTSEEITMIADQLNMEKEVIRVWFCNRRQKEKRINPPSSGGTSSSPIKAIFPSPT

Sequence	binding signal [1]	binding signal [2]	binding signal [3]	binding signal [4]
AGATCAAC	0.0175 % of ANNNNAAN 8-mers	0.0207 % of ANNNNAAN 8-mers	0.0211 % of ANNNNAAN 8-mers	0.0338 % of ANNNNAAN 8-mers
AGGATAAT	0.168 % of ANNNNAAN 8-mers	0.209 % of ANNNNAAN 8-mers	0.0952 % of ANNNNAAN 8-mers	0.106 % of ANNNNAAN 8-mers
AGACCAAG	0.0137 % of ANNNNAAN 8-mers	0.0121 % of ANNNNAAN 8-mers	0.0164 % of ANNNNAAN 8-mers	0.014 % of ANNNNAAN 8-mers
ATCACAAG	0.0225 % of ANNNNAAN 8-mers	0.0334 % of ANNNNAAN 8-mers	0.0328 % of ANNNNAAN 8-mers	0.0446 % of ANNNNAAN 8-mers
AGAAGAAC	0.0191 % of ANNNNAAN 8-mers	0.0288 % of ANNNNAAN 8-mers	0.0176 % of ANNNNAAN 8-mers	0.0256 % of ANNNNAAN 8-mers
AAATAAAT	0.261 % of ANNNNAAN 8-mers	0.275 % of ANNNNAAN 8-mers	0.232 % of ANNNNAAN 8-mers	0.22 % of ANNNNAAN 8-mers
ATCGTAAT	0.085 % of ANNNNAAN 8-mers	0.108 % of ANNNNAAN 8-mers	0.0679 % of ANNNNAAN 8-mers	0.0768 % of ANNNNAAN 8-mers
AACTAAAT	0.0778 % of ANNNNAAN 8-mers	0.0811 % of ANNNNAAN 8-mers	0.0667 % of ANNNNAAN 8-mers	0.0594 % of ANNNNAAN 8-mers
ATGCAAAT	5.32 % of ANNNNAAN 8-mers	5.41 % of ANNNNAAN 8-mers	8.18 % of ANNNNAAN 8-mers	12.6 % of ANNNNAAN 8-mers
ACAAGAAG	0.0347 % of ANNNNAAN 8-mers	0.0316 % of ANNNNAAN 8-mers	0.0273 % of ANNNNAAN 8-mers	0.0322 % of ANNNNAAN 8-mers
AGTGCAAT	0.0347 % of ANNNNAAN 8-mers	0.0455 % of ANNNNAAN 8-mers	0.0367 % of ANNNNAAN 8-mers	0.0396 % of ANNNNAAN 8-mers
AAACCAAG	0.0233 % of ANNNNAAN 8-mers	0.0161 % of ANNNNAAN 8-mers	0.0293 % of ANNNNAAN 8-mers	0.0198 % of ANNNNAAN 8-mers
ACGTGAAT	0.0732 % of ANNNNAAN 8-mers	0.107 % of ANNNNAAN 8-mers	0.0558 % of ANNNNAAN 8-mers	0.0784 % of ANNNNAAN 8-mers
ACTCTAAC	0.013 % of ANNNNAAN 8-mers	0.015 % of ANNNNAAN 8-mers	0.0187 % of ANNNNAAN 8-mers	0.0182 % of ANNNNAAN 8-mers
ACATCAAA	0.0374 % of ANNNNAAN 8-mers	0.0391 % of ANNNNAAN 8-mers	0.0363 % of ANNNNAAN 8-mers	0.0239 % of ANNNNAAN 8-mers
ACAGAAAA	0.0389 % of ANNNNAAN 8-mers	0.0472 % of ANNNNAAN 8-mers	0.0472 % of ANNNNAAN 8-mers	0.0322 % of ANNNNAAN 8-mers

Sequence	binding signal [1]	binding signal [2]	binding signal [3]	binding signal [4]
ATAGAAAG	0.0461 % of ANNNNAAN 8-mers	0.0598 % of ANNNNAAN 8-mers	0.0546 % of ANNNNAAN 8-mers	0.0487 % of ANNNNAAN 8-mers
AATAGAAT	0.113 % of ANNNNAAN 8-mers	0.136 % of ANNNNAAN 8-mers	0.0921 % of ANNNNAAN 8-mers	0.121 % of ANNNNAAN 8-mers
ACGAGAAA	0.0381 % of ANNNNAAN 8-mers	0.0437 % of ANNNNAAN 8-mers	0.0355 % of ANNNNAAN 8-mers	0.038 % of ANNNNAAN 8-mers
AGGATAAA	0.0549 % of ANNNNAAN 8-mers	0.0834 % of ANNNNAAN 8-mers	0.0609 % of ANNNNAAN 8-mers	0.0718 % of ANNNNAAN 8-mers
AGTAAAAC	0.0427 % of ANNNNAAN 8-mers	0.0391 % of ANNNNAAN 8-mers	0.0663 % of ANNNNAAN 8-mers	0.0454 % of ANNNNAAN 8-mers
AAGAGAAA	0.0511 % of ANNNNAAN 8-mers	0.0621 % of ANNNNAAN 8-mers	0.0531 % of ANNNNAAN 8-mers	0.038 % of ANNNNAAN 8-mers
AGCGTAAC	0.0168 % of ANNNNAAN 8-mers	0.0207 % of ANNNNAAN 8-mers	0.0144 % of ANNNNAAN 8-mers	0.0149 % of ANNNNAAN 8-mers
ATCTCAAT	0.0561 % of ANNNNAAN 8-mers	0.0846 % of ANNNNAAN 8-mers	0.0558 % of ANNNNAAN 8-mers	0.0768 % of ANNNNAAN 8-mers
ATGTAAAA	0.714 % of ANNNNAAN 8-mers	0.496 % of ANNNNAAN 8-mers	0.631 % of ANNNNAAN 8-mers	0.618 % of ANNNNAAN 8-mers
ATGAGAAC	0.0404 % of ANNNNAAN 8-mers	0.0552 % of ANNNNAAN 8-mers	0.03 % of ANNNNAAN 8-mers	0.0388 % of ANNNNAAN 8-mers
ACAATAAA	0.0481 % of ANNNNAAN 8-mers	0.0495 % of ANNNNAAN 8-mers	0.0453 % of ANNNNAAN 8-mers	0.0396 % of ANNNNAAN 8-mers
AAACGAAA	0.0568 % of ANNNNAAN 8-mers	0.0558 % of ANNNNAAN 8-mers	0.0644 % of ANNNNAAN 8-mers	0.052 % of ANNNNAAN 8-mers
AACTCAAC	0.0168 % of ANNNNAAN 8-mers	0.0288 % of ANNNNAAN 8-mers	0.0172 % of ANNNNAAN 8-mers	0.0182 % of ANNNNAAN 8-mers
AAATCAAC	0.0759 % of ANNNNAAN 8-mers	0.0921 % of ANNNNAAN 8-mers	0.096 % of ANNNNAAN 8-mers	0.0916 % of ANNNNAAN 8-mers
AGCGTAAG	0.0214 % of ANNNNAAN 8-mers	0.0293 % of ANNNNAAN 8-mers	0.0215 % of ANNNNAAN 8-mers	0.0338 % of ANNNNAAN 8-mers
ATGTAAAT	3.45 % of ANNNNAAN 8-mers	2.89 % of ANNNNAAN 8-mers	2.3 % of ANNNNAAN 8-mers	3.57 % of ANNNNAAN 8-mers
